Sampled rows, rich in hits. Any-hit rate of the full collection: about 2.8%.
ATXN2 expr inh – ATXN2 expression inhibition; Potency, µM (top dose mostly 57 µM), inactives show at the highest dose activity change, negative = inhibition, hits mostly inhibitors; HEK-293 ATXN2-luciferase reporter, luminescence, 24 h; 0.72% of 360,000 active; AID 1745845; note: % is set by controls: 0 for no effect and ±100 for the full control effect; nearly all actives have a fitted effect of over 55% in size
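qHTS (up to 57 uM final) was run with 24 h compound exposure of reporter cells at 37 °C. Each well was multiplexed: SteadyGlo luminescence measured ATXN2-luciferase expression after a fluorogenic Gly-Phe-AFC viability readout (25 uM final).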
HepG2 tox – HepG2 cytotoxicity, counter-screen for TGF-b inhibitors | AID 588856 | 0.76% of 410,000 active | Potency, µM (doses to about 46.1 µM), without a hit: top-dose activity change, negative = cytotoxicity, actives largely listed as cytotoxic | HepG2 CAGA-GFP viability, ATP luminescence, 18 h
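HepG2 CAGA-GFP cells (1000/well, DMEM with 1% FBS) received compound, then TGF-beta at 500 pg/mL final, and were incubated 18 hours at 37 degrees C. Viability was read by CellTiter-Glo luminescence. Media-only wells were set as complete cell-killing and DMSO as no toxicity.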
ATXN viability – cell viability loss in ATXN counter-screen | 0.49% of 400,000 active | S2 cells (HEK-293 line with an ATXN2-luciferase reporter) viability, CellTiter-Fluor protease fluorescence, 24 h | Potency, µM (highest dose often 56.7 µM), most hits filed as cytotoxic; note: nearly all actives have a fitted effect of over 40% in size
TGFb inhibitor – inhibitors of TGF-b signaling; Potency, µM (top dose mostly 46.1 µM), for inactives: top-dose activity, negative = inhibition, usual class: inhibitors; 1.2% of 410,000 active; HepG2 CAGA-GFP TGF-b/SMAD3 reporter, GFP fluorescence, 18 h; TGF-beta stimulated, 500 pg/mL final; note: % is set by controls: 0 for no effect and ±100 for the full control effect; nearly all actives have a fitted effect of over 65% in size
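Smad-responsive CAGA-GFP expression was quantified in HEPG2 cells exposed to compounds and 500 pg/mL final TGF-beta for 18 h at 37 degrees C; unstimulated wells defined full inhibition.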
HttQ103 aggreg – reduces HttQ103-GFP aggregates in PC12 cells. PC12 HttQ103-GFP aggregates, Acumen cytometry, 40 h. Potency, µM (titrated, usually from 46.1 µM), inactives show at the top dose activity change, negative = inhibition, usual class: inhibitors. 1.1% of 220,000 active; note: % is set by controls: 0 for no effect and ±100 for the full control effect; nearly all actives have a fitted effect of over 60% in size
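Quantitative HTS on tebufenozide-induced (100 nM) PC12 cells stably expressing polyQ103 Huntingtin exon 1–GFP. Reduction of bright GFP aggregates, detected by laser scanning cytometry after lysis, identified actives across the titration.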
HTT cytoprotect – protects HTT-Q103 PC12 cells, measured by ATP. PC12 HTT-Q103 induced, cytoprotection, ATP luminescence, 40 h. Potency, µM (series often up to 56.4 µM), without a hit: cytoprotection (ATP increase), actives largely listed as activators. 0.14% of 230,000 active. AID 1471; note: % of control where 0% means no effect; nearly all actives have a fitted effect of over 45% in size
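Cells were plated at 1500 per well in phenol red-free DMEM with 5% equine and 5% calf serum. Tebufenozide (100 nM final) and compounds were added, then ATPlite reagent, and luminescence was read.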
Starred values were filed as active, the others as inactive; [ ] = another dose, or the depositor's remark. Calls come from the whole dose curve; as a rule, active = well fitted curve in the direction sought with a large enough effect; inconclusive = small, poorly fitted or top-dose-only effect, or another doubt; inactive = no such curve, though single readings can be large; an effect the other way counts as inactive or inconclusive. Potency is the fitted concentration of half-maximal effect.

Screening Fc1ccc(-[n+]2nc(Nc3ccccc3)sc2-c2c3ccccc3cc3ccccc23)cc1 returned ATXN2 expr inh 25µM*, HepG2 tox 11µM*, ATXN viability 11µM* and TGFb inhibitor 11µM*.
For Cc1ccc(/C=C/C(=O)c2ccccc(=O)c2O)c(C)c1 the results were ATXN2 expr inh inconclusive, HepG2 tox -58%, ATXN viability inconclusive, TGFb inhibitor 13µM* and HttQ103 aggreg inconclusive.
Screening CCN(CC)CCN(C)C(=O)c1ccc(-c2ccccc2)nc1N(C)C returned ATXN viability inactive.
Screening OCCNCc1cc(Br)ccc1OCc1ccc(Cl)cc1Cl returned ATXN2 expr inh inconclusive, HepG2 tox 16µM*, ATXN viability inconclusive, TGFb inhibitor inconclusive, HttQ103 aggreg -17% and HTT cytoprotect 14%[10 µM].
For CCCCCCn1c(=O)n2n(c1=O)[C@@H]1CN(S(=O)(=O)c3ccc(C)cc3)C[C@]1(O)[C@@H](OC(=O)NCc1ccccc1F)C2 the results were ATXN2 expr inh inconclusive, HepG2 tox 7.9µM* and TGFb inhibitor 13µM*.
Screening Cc1cccc2nc(CNC(=O)CN3Cc4ccccc4OC(c4ccccc4F)C3)cn12 (stereo unspecified) returned ATXN viability inactive.
Cc1nc(SCC(=O)Nc2ccc(C)c(Cl)c2)cc(-c2ccccc2)n1 was read as HepG2 tox -12% and TGFb inhibitor 10µM*.
Screening O=c1[nH]c2ccc(Cl)cc2c(-c2ccccc2)c1SC(=S)N1CCOCC1 returned ATXN2 expr inh -7%, HepG2 tox -65%, ATXN viability inactive, TGFb inhibitor 13µM*, HttQ103 aggreg inconclusive and HTT cytoprotect -51%.
Screening C#CC(C)(C)NS(=O)(=O)c1cc(-c2nnc(Nc3ccc(C)cc3)c3ccccc23)ccc1C returned ATXN2 expr inh -8%, HepG2 tox 8%, ATXN viability inactive and TGFb inhibitor 13µM*.
`CC1Cc2ccccc2C[N+]1(C)CC(=O)c1ccc(I)cc1` (stereo unspecified) gave HepG2 tox 16% and TGFb inhibitor 8%.
Screening O=C(CCCl)NCc1ccccc1 returned ATXN2 expr inh -2% and ATXN viability inactive.
`Cc1ccc(-n2cc(C(=O)c3cc(Cl)ccc3O)cc(C#N)c2=O)cc1` gave ATXN2 expr inh -18%, HepG2 tox -50%, ATXN viability inactive, TGFb inhibitor inconclusive, HttQ103 aggreg 13µM* and HTT cytoprotect 19%[10 µM].
Screening [O-][n+]1c2ccccc2cc2ccccc21 returned ATXN2 expr inh inconclusive, HepG2 tox -5%, ATXN viability inactive and TGFb inhibitor 11µM*.
For CN(C)CCOc1ccc(C(=C(CCCl)c2ccccc2)c2ccccc2)cc1 the results were ATXN2 expr inh 3%.
For COc1cccc(C(=O)NCC(=O)OCC(=O)Nc2ncc(Cl)cc2Cl)c1 the results were ATXN2 expr inh 10%, HepG2 tox 10µM*, ATXN viability inactive, TGFb inhibitor 40%, HttQ103 aggreg 10% and HTT cytoprotect -10%.
NS(=O)(=O)c1ccc(CCNC(=O)c2ccc([N+](=O)[O-])s2)cc1 was read as ATXN2 expr inh -34%, HepG2 tox 20µM*, ATXN viability inactive and TGFb inhibitor inconclusive.
`O=C(NCc1ccc2c(c1)OCO2)c1ccc(CS(=O)Cc2cccc(Cl)c2)o1` (stereo unspecified) gave ATXN2 expr inh 2%, HepG2 tox -39%, ATXN viability inactive and TGFb inhibitor 1%.
CCC1C(=O)NCCN1Cc1ccc2c(c1)CN(Cc1cc(OC)c3c(c1)OCO3)CCO2 (stereo unspecified) was read as ATXN viability inactive.
Cc1nn(Cc2ccc(Cl)cc2Cl)c(C)c1NC(=O)c1nn(C)cc1Cl was read as ATXN2 expr inh -24%, HepG2 tox -16%, ATXN viability inactive, TGFb inhibitor 21%, HttQ103 aggreg -2% and HTT cytoprotect -3%.
CCCN1CCC(=O)N(CCSc2ccc(Br)cc2)CC1 was read as HepG2 tox -29% and TGFb inhibitor -17%.
Screening Cc1cccc(OCCOc2ccccc2C=C(C#N)C#N)c1 returned ATXN2 expr inh 3%, HepG2 tox -83%, ATXN viability inconclusive, TGFb inhibitor 10µM*, HttQ103 aggreg inconclusive and HTT cytoprotect -14%[10 µM].
For CCCCN(CCCC)C(=S)[S-].CCCCN(CCCC)C(=S)[S-].[Zn+2] the results were ATXN viability 8.9µM*.
Screening COc1ccc(Cc2cc(NCc3ccccc3)c3ncn(C(C)C)c3c2)cc1 returned ATXN2 expr inh -8%, HepG2 tox 11µM*, ATXN viability inconclusive and TGFb inhibitor inconclusive.
Screening O=C(Nc1cc(Cl)cc(Cl)c1)C1CC(=O)N(C2CCCC2)C1 (stereo unspecified) returned ATXN2 expr inh -13%, HepG2 tox 10µM*, ATXN viability inactive and TGFb inhibitor inconclusive.
Screening CCN(CC)CCOc1ccc(C(=C(Cl)c2ccccc2)c2ccccc2)cc1 returned ATXN2 expr inh 7%.
`O=C(c1[nH]o[n+](=O)c1C(=O)c1csc2ccccc12)c1csc2ccccc12` gave HTT cytoprotect -44%[10 µM].
`OC(Cc1ccc2ccccc2n1)c1c(Cl)cccc1Cl` (stereo unspecified) gave HepG2 tox -24% and TGFb inhibitor 0%.
`C=CCOc1ccccc1C(=O)/C=C1/C(=O)Nc2ccccc21` gave ATXN2 expr inh -14%, HepG2 tox 6.3µM*, ATXN viability inconclusive and TGFb inhibitor inconclusive.
O=C(CSc1nnc2c(Cl)cc(C(F)(F)F)cn12)N(Cc1ccccc1)Cc1ccccc1 was read as ATXN2 expr inh -8%, HepG2 tox 11µM*, ATXN viability inactive, TGFb inhibitor 3%, HttQ103 aggreg -4% and HTT cytoprotect 10%[10 µM].
For CN1CCN(C(=O)c2ccc3c(c2)NC(=O)/C(=C/c2ccccc2)S3)CC1 the results were ATXN2 expr inh -27%, HepG2 tox -1%, ATXN viability inactive and TGFb inhibitor -12%.
`CSc1ccc2c(c1)[C@H](N1CCN(C)CC1)Cc1ccccc1S2` gave ATXN viability inactive and HTT cytoprotect -33%[1.9 µM].

Screens deposited in PubChem BioAssay by National Center for Advancing Translational Sciences (NCATS).
